Hits are enriched below; roughly 2.4% of the tested compounds scored in any of these assays.
Rango-impB inh: inhibitors of Rango-importin beta complex formation | Rango CFP/YFP FRET sensor + importin beta, 45 min | Q14974 | actives 0.031% (n = 340,000) | Potency, µM (titrated, usually from 92.2 µM), inactives show at the top dose inhibition of complex formation | AID 540263;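 also: 0% = DMSO wells and 100% = buffer wells lacking importin beta; nearly all actives have a fitted effect of over 15% in size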
Target sequence (Q14974 whole entry, looked up): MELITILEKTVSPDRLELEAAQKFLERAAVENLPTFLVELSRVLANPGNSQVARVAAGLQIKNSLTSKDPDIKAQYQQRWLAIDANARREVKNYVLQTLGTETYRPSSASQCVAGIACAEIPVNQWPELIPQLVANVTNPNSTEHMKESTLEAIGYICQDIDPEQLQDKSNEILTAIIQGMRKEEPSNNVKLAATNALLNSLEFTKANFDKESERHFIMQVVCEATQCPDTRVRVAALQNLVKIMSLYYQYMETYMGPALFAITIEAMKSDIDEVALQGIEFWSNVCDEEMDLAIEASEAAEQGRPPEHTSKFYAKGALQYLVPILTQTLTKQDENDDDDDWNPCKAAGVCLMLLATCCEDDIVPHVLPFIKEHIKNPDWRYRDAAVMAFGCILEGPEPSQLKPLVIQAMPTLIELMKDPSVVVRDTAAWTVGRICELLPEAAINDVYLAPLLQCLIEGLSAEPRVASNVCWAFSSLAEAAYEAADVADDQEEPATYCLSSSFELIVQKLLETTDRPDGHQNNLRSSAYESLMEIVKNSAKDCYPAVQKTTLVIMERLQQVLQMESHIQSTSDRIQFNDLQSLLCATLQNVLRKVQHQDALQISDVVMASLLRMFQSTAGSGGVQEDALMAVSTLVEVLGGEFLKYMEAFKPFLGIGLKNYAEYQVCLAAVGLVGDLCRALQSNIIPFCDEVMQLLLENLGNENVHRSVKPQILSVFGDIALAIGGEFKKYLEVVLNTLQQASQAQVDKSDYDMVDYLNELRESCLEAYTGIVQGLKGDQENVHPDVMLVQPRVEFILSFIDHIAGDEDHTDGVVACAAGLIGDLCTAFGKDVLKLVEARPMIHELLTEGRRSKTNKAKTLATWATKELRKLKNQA
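FRET biosensor Rango (snurportin 1 IBB between N-terminal EYFP and C-terminal Cerulean), 50 nM in PBS/1 mM DTT/0.02% Tween-20/0.1% BSA, preincubated 5 min RT with compound; 0.125 microM importin beta added, 45 min RT, CFP/YFP FRET ratio read.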
TSG101-PTAP inh: blocks PTAP/TSG101 interaction to inhibit HIV-1 budding | Q99816 | Fluorescence polarization, FITC-PTAP peptide / Tsg101 binding | Potency, µM (series often up to 115 µM), without a hit: top-dose activity change, negative = inhibition, actives largely listed as inhibitors | 340,000 tested, under 10 active | AID 493005; active = well fitted inhibition curve with a large enough effect in the main read-out, with a control signal flat, not every such curve was filed as active; inconclusive = small, poorly fitted or top-dose-only effect, or effect the other way, or a change in a side signal; inactive = no such curve, though single readings can be large or run the other way; also: % of control where 0% means no effect
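Compounds were pin-transferred onto Tsg101 binding domain (10 uM final) in HEPES pH 7.5 buffer, then FITC-PTAP peptide was added at 50 nM final. After 20 min at RT, polarization reported peptide displacement across a qHTS concentration series.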
ClpP mod: qHTS Assay for Activators of ClpP | ATP-dependent Clp protease proteolytic subunit (Bacillus subtilis (strain 168)), P80244 | Potency, µM (titrated, usually from 57.5 µM), without a hit: at the top dose activity change, negative = active | AID 651965, 2013 | actives 1.9% (n = 340,000) | purified B. subtilis ClpP, FRET peptide cleavage, 20 min; active = well fitted falling curve with a large enough effect; inconclusive = small, poorly fitted or top-dose-only effect; inactive = no such curve, though single readings can be large or run the other way; also: the source files actives as falling curves though it sought activators and does not explain the sign; nearly all actives have a fitted effect of over 65% in size
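ClpP 10 microg/mL final, pH 8 Tris/KCl buffer with BSA, glycerol, Tween-20; compound pinned in; FRET-FV substrate; RT 20 min; Ex320/Em430; ΔFRET vs ADEP 5.8 microM, DMSO, no enzyme.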
12-LOX inh: blocks human arachidonate 12S-lipoxygenase; purified 12hLO, xylenol orange hydroperoxide absorbance; Potency, µM (top dose mostly 108 µM), for the others: at the top dose activity change, negative = inhibition, most hits filed as inhibitors; actives 1.1% (n = 580,000); AID 1671190; active = well fitted curve in the direction sought with a large enough effect; inconclusive = small, poorly fitted or top-dose-only effect, or another doubt; inactive = no such curve, though single readings can be large; an effect the other way counts as inactive or inconclusive; also: % is scaled to controls: 0 for no effect and ±100 for the full control effect
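Purified human 12hLO (150 nM final) in 25 mM Hepes, 0.01% Triton X-100, pH 7.0 was preincubated 15 min at room temperature with compound. Then 40 uM arachidonic acid was added, 30 min. Hydroperoxide was read by Fe-XO absorbance ratio 573/405 nm.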
TDP1 inh: inhibitors of human tyrosyl-DNA phosphodiesterase TDP1; recombinant TDP1, AlphaScreen DNA substrate cleavage; Potency, µM (series often up to 130 µM), inactives show at the highest dose activity change, negative = inhibition, most hits filed as inhibitors; actives 0.28% (n = 350,000); AID 485290; active = well fitted curve in the direction sought with a large enough effect; inconclusive = small, poorly fitted or top-dose-only effect, or another doubt; inactive = no such curve, though single readings can be large; an effect the other way counts as inactive or inconclusive; also: % is scaled to controls: 0 for no effect and ±100 for the full control effect; nearly all actives have a fitted effect of over 40% in size
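Enzyme-compound mixtures sat 15 min at room temperature, followed by a 5 min reaction with 15 nM final substrate and 10 min with AlphaScreen beads. Recombinant human Tdp1 was used at 1 nM final.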
Rango dissoc inh: inhibitors of RanGTP-induced Rango-importin beta complex dissociation | actives 0.071% (n = 340,000) | Biochemical FRET Rango-importin beta, RanGTP-induced dissociation | Potency, µM (titrated, usually from 46.1 µM), for inactives: at the highest dose activity change, negative = inhibition; also: % of control where 0% means no effect; nearly all actives have a fitted effect of over 45% in size
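Recombinant Rango FRET biosensor (EYFP–snurportin 1 IBB–cerulean CFP10) at 0.1 uM premixed with 0.25 uM importin beta in PBS, 1 mM DTT, 0.02% Tween-20, 0.1% BSA. Compound added 5 min; RanGTP-RCC1 (0.6 uM Ran, 2 mM GTP, 0.2 uM RCC1) then triggers release, read at 45 min.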
Numbers without * were called inactive; ? = inconclusive; . = no result shown; ! = not confirmed by another sample; [ ] = remark or other dose. Unless noted, calls follow the shape of the full dose curve. Potency is read from the fitted curve at half-maximal effect.

SMILES	Rango-impB inh	TSG101-PTAP inh	ClpP mod	12-LOX inh	TDP1 inh	Rango dissoc inh
N#Cc1nc(COc2ccccc2Cl)oc1NCc1cccnc1	?	-4%	-7%	-2%	1%	21µM*
O=C(O)c1cccc(NC(=S)NC(=O)C(c2ccccc2)c2ccccc2)c1	0%	-5%	12%	28µM*	-5%	6%
CCOC(=O)N1CCN(C(=S)NC(=O)c2ccc(F)c(F)c2)CC1	-1%	-1%	28µM*	-13%	0%	?
COc1ccccc1N1CCN(c2nc(C)c3c(n2)CCCC3=O)CC1	.	.	.	-5%	.	.
CC1CCCC/C1=N\NC(=S)Nc1ccccc1 (stereo not drawn)	-6%	0%	1%	?	8%	3%
C=CCn1c(SCC(=O)c2ccc(O)c(O)c2)nnc1-c1cccc(C)c1	-3%	0%	0%	8.9µM*	0%	-16%
COc1ccc(-c2ccc3nnc(SCC(=O)NCC4CCCO4)n3n2)cc1 (stereo not drawn)	6%	-2%	?	13%	.	15%
Cc1nc2c(ccc3c(C)c(C)[nH]c32)s1	.	.	.	28µM*	.	.
O=C(C1=C(O)C(=O)N(c2nc3ccc(Cl)cc3s2)C1c1ccco1)c1ccco1 (stereo not drawn)	?	-1%	-2%	7.9µM*!	-2%	16µM*
O=C(NC(=S)Nc1cccc(O)c1)C12CC3CC(CC(C3)C1)C2	.	.	-3%	22µM*	.	.
CCOC(=O)C1=C(C)NC2=C(C(=O)CCC2)C1c1cn(Cc2ccc(Cl)cc2Cl)nc1-c1ccccc1 (stereo not drawn)	-3%	0%	28µM*	-7%	3%	12%
COCCn1c(COc2ccc(C(C)(C)c3ccccc3)cc2)n[nH]c1=S	.	.	.	16µM*	.	.
O=c1c2ccccc2nc(SCc2nnc(-c3ccccc3Br)o2)n1-c1ccccc1	2%	-10%	-3%	1%	-2%[56.1 µM]	15%
Cc1ccc(S(=O)(=O)/N=C2/NC(=O)/C(=C/c3ccc(Br)o3)S2)cc1	-5%	-9%	-8%	1µM*	.	1%
COC(=O)c1c(NC(=O)c2ccoc2C)sc2c1CCC2	?	-8%	32µM*	-8%	.	-8%
O=C(NC(=S)NCc1ccccc1)c1ccc2c(c1)OCO2	5%	-3%	2%	16µM*	3%	2%
COc1ccc2c(c1)S/C(=C\C(=O)c1ccncc1)N2C	?	4%	0%	45µM*	-4%	?
COc1ccc(C(=O)N2CCC3(CC2)NC(=O)N(Cc2ccc(F)cc2)C3=O)cc1F	.	.	.	-11%	.	.
Cc1cc(C)n(Cc2ccc(C(=O)Nc3cccc(Br)c3)o2)n1	6%	-2%	-4%	?	3%	34%
COc1ccc(-c2nnc(-c3ccc(OC)c(OC)c3)o2)cc1OC	.	.	.	11%	.	.
CN(Cc1ccc(C(=O)NCC(F)(F)F)cc1)C(=O)c1cc(Cl)ccc1Cl	.	.	.	2%	.	.
CN1CCc2c(sc3nc(SCC(=O)N4CCOCC4)nc(N)c23)C1	?	-1%	?	65%	6%	?
COc1ccc(C(=O)CSc2nnc(-c3ccco3)c(-c3ccco3)n2)cc1	-5%	-9%	0%	20µM*	-3%	1%
COc1ccccc1N1CCN(C(=O)C[C@@H]2CCNC[C@@H]2Cc2cc(-c3ccc(F)cc3)on2)CC1	.	.	.	11%	.	.
CNC(=O)c1cc[nH]c1C1CCCN(C(=O)CCc2cc(OC)no2)C1 (stereo not drawn)	.	.	.	4%	.	.
SMILES	Rango-impB inh	TSG101-PTAP inh	ClpP mod	12-LOX inh	TDP1 inh	Rango dissoc inh
COc1cccc(C(=O)NCC2(COc3cccc(C)n3)C[C@@H](O)[C@@H](O)C2)c1 (stereo partly drawn)	.	.	.	104%[176 µM]	.	.
CCOC(=O)C1=C(COC(=O)c2ccccc2OC(F)F)NC(=O)NC1C (stereo not drawn)	-2%	-3%	0%	-20%	.	-12%
Cc1nc(Cl)sc1C(=O)Nc1ccccc1	-4%	1%	0%	1%	4%	-3%
O=C(Cn1nc(N2CCN(c3ccccc3)CC2)ccc1=O)Nc1ccccc1F	.	.	.	-3%	.	.
Cc1nn(C)c2c1c(-c1ccccc1)cc(=O)n2Cc1ccccc1Cl	.	.	28µM*	-30%	5%	.
O=C(O)CCc1ccc(S(=O)(=O)Nc2ccc3c(c2)CCC3)cc1	.	.	.	5%	.	.
O=C(Cc1ccc(Cl)cc1)Nc1ccc(Br)cn1	1%	-1%	0%	13%	.	8%
Cc1cc(C)c2cc(C#N)c(NCCOC(=O)c3ccccc3C)nc2c1	3%	-9%	28µM*	19%	?	-19%
Cc1cccc(S(=O)(=O)N2[C@@H]3CC[C@H]2CC(NC(=O)c2ccc(F)cc2)C3)c1 (stereo partly drawn)	.	.	.	3%	.	.
Cc1cn2c(=O)c(S(=O)(=O)NC(C)c3ccccc3)c(C)nc2s1 (stereo not drawn)	.	.	32µM*	0%	5%	.
Cc1ccccc1NC(=O)c1cc(-c2ccco2)nc2ccccc12	-4%	-2%	.	?	.	0%
O=C(O)C(c1c[nH]c2cc(Br)ccc12)N1CCCN(c2ccc(C(F)(F)F)cn2)CC1 (stereo not drawn)	.	.	.	25µM*	.	.
Cc1ccc2nc(-c3cccs3)oc(=O)c2c1	-3%	-3%	-1%	1%	9%	-1%
CCC1(CC)NC(=S)NC1=S	1%	0%	28µM*	0%	.	18%
COc1ccc2cc(CN(C)Cc3c(C)noc3C)ccc2c1	.	.	.	75%	.	.
CC(C)c1ccc(C2C3=C(CC(c4ccco4)CC3=O)Nc3nc(C(F)(F)F)nn32)cc1 (stereo not drawn)	.	.	.	.	4%	.
COc1ccc(-c2cc(C(F)(F)F)nc(SCC(=O)Nc3cc(C)on3)n2)cc1OC	3%	-3%	13µM*	13%	4%	3%
O=c1ccn(Cc2ccccc2)c(SCc2ccccc2)n1	?	-2%	16µM*	?	.	-21%
O=C(O)c1cccc(-n2cccc2/C=C2/NC(=O)N(Cc3ccccc3F)C2=O)c1	-2%	0%	.	?	2.8µM*	8%
CS(=O)(=O)N1CCCC(C(=O)NCCN2CCc3ccccc3C2)CCNC(=O)CC1 (stereo not drawn)	.	.	.	51%	.	.
COC(=O)c1ccccc1NC(=S)NC(=O)c1ccc2c(c1)OCO2	2%	0%	-21%	?	5%	0%

Screening data (PubChem)
